High-throughput results as filed in PubChem BioAssay.
Only some compounds are listed: those with a hit (about 4.6% of all), similar ones and a draw of the others.
Peg3 prom inh = reduces Peg3 promoter-driven luciferase expression in HeLa; HeLa PEG-Prom luciferase reporter, luminescence, overnight; inhibition, % at 20 µM; 1.7% of 360,000 active; AID 588405;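 active = inhibition of at least 50% at 20 µM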
KKLEB cytotox = CF airway cell cytotoxicity counter-screen | KKLEB CF airway cells viability, ATPlite luminescence, overnight; hits give low values; cells stimulated with P. aeruginosa culture filtrate | activity change (cytotoxicity), % at 5 µM | 0.36% of 360,000 active | AID 602141;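 active = corrected activity change at or below -50% at 5 µM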
ABHD5 PLIN5 PPI = blocks binding of human ABHD5 to perilipin-5; Split G. princeps luciferase complementation, luminescence, 4 h; 0.78% of 360,000 active; inhibition, % at 4 µM; AID 602281;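 active = inhibition above the mean inhibition across every tested compound plus 3 SD, cut at about 22% in these data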;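 also: 0% = DMSO only wells and the 100% control is not disclosed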
Mdm2 MdmX PPI = disrupts the human Mdm2-MdmX interaction. O15151+Q00987. SaOS-2 split-luciferase Mdm2/MdmX complementation, luminescence. inhibition, % at 8 µM. 3% of 330,000 active;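 active = inhibition of at least 50% at 8 µM in the primary screen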
Target sequence (O15151 whole entry, looked up): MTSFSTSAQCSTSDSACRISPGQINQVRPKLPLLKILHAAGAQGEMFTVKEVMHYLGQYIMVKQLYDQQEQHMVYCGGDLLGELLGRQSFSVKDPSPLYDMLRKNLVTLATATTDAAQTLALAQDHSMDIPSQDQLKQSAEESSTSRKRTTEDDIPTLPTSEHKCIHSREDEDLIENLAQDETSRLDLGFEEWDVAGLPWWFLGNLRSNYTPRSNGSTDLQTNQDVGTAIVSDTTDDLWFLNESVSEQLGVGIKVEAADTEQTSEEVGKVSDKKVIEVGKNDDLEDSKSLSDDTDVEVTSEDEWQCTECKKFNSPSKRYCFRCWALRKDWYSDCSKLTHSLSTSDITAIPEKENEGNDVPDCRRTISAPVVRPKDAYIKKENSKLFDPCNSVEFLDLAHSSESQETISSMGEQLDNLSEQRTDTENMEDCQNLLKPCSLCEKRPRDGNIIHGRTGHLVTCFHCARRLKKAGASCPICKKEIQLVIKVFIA
Target sequence (Q00987 whole entry, looked up): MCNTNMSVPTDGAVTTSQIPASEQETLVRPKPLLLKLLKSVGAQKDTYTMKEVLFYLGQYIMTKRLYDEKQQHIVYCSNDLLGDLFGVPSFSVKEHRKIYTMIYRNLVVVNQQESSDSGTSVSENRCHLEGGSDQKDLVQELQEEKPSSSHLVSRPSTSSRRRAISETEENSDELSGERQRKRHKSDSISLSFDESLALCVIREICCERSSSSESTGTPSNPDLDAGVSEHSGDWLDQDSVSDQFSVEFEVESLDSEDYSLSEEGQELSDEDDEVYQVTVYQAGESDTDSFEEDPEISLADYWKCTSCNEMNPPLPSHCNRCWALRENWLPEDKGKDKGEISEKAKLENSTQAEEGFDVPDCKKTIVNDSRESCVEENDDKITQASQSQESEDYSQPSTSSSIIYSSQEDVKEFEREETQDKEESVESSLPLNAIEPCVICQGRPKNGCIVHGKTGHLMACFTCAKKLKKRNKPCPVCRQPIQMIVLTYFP
HIF-2a block = HIF-2a inhibition; 786-0 RCC cells HIF-2a reporter, luciferase luminescence, overnight; inhibition, % at 18.8 µM; 0.72% of 360,000 active; AID 624352;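 active = inhibition of the luminescence signal of 40% or more relative to plate controls, in a single-dose primary screen at 18.75 µM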
CF NFkB block = blocks PAF-induced NF-kB reporter in cystic fibrosis cells | KKLEB NF-kB-GFP reporter, GFP fluorescence overnight | inhibition, % at 5 µM | 0.86% of 360,000 active | AID 588850;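 active = at least 50% inhibition at 5 µM, scaled per plate between neutral and stimulator controls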;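 also: PAF is a Pseudomonas aeruginosa culture filtrate used as stimulus; plate controls were PAF-stimulated DMSO wells for no effect and unstimulated DMSO wells for full effect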
Mdm2-MdmX conf = human Mdm2/MdmX binding inhibition, confirmed; AID 489028; inhibition, % at 8 µM; shares compounds with Mdm2 MdmX PPI; luminescent assay; 55% of 10,000 active; in the data active = inhibition above about 40%
FLuc counter = inhibits full-length luciferase, flagging false Mdm2/MdmX hits; shares compounds with Mdm2 MdmX PPI; SaOS-2 full-length luciferase counterscreen, luminescence; inhibition, % at 8 µM; 77% of 6,200 active;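 active = mean inhibition at 8 µM reaching about 37%, which flags the compound as non-specific, limit read from the data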;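 also: p53-null SaOS-2 cells with luciferase driven by a doxycycline-inducible promoter; compound on cells about two nights before reading with doxycycline added after day one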
Numbers without * were called inactive; nt = no result shown.

SMILES	Peg3 prom inh	KKLEB cytotox	ABHD5 PLIN5 PPI	Mdm2 MdmX PPI	HIF-2a block	CF NFkB block	Mdm2-MdmX conf	others
CCOC(=O)c1nnn2c1nc(Nc1cccc(C(F)(F)F)c1)c1ccccc12	41.0	-16.6	-4.2	82.1*	-4.8	-5.2	30.5
CCOC(=O)[C@]12CCCC=C1N(CCc1ccc(OC)c(OC)c1)C(=O)[C@H](CC(=O)N1CCCCC1)C2	nt	nt	12.9	nt	2.0	nt	nt
O=C(N/N=C/c1cc(Br)cc(Br)c1O)c1cccc(S(=O)(=O)N2CCOCC2)c1	55.1*	-8.0	9.0	59.2*	9.8	40.4	59.5*	FLuc counter=29.6
CCCC(C)NC(=O)CN1C(=O)NC2(CCc3ccccc32)C1=O (configuration not stated)	2.3	34.7	9.6	39.0	20.0	-6.0	nt
Oc1cccc(NC(=S)N=Nc2c(O)[nH]c3ccccc23)c1	-124.1	-26.0	3.7	10.5	-180.3	-19.3	nt
CCOC(=O)Cn1c(-c2ccccc2)cc(SC)c(C#N)c1=O	19.7	3.8	3.1	-0.2	8.4	-9.8	nt
CCOC(=O)C(C)Oc1cccc2c(=O)n(CC(=O)NCc3ccco3)ccc12 (configuration not stated)	0.9	-16.5	4.1	51.3*	6.4	18.0	58.1*	FLuc counter=62.8*
CCCN1C/C(=C/c2ccc3c(c2)OCO3)C(=O)/C(=C/c2ccc3c(c2)OCO3)C1	106.6*	14.4	12.4	98.7*	89.0*	-39.2	36.1	FLuc counter=68.5*
CC(C)c1cccc(-c2ccc3c(c2)S(=O)(=O)c2cccc(C(=O)NCc4ccccc4Cl)c2C3=O)c1	51.1*	-37.9	-6.3	88.6*	-0.4	41.0	15.8
COC(=O)c1ccccc1NC(=O)c1ccccc1OC	-25.7	-2.3	-4.5	4.8	-17.8	14.4	nt
O=C(Nc1ccccc1)/C(=C/c1ccc([N+](=O)[O-])cc1)NC(=O)c1ccco1	35.3	-1.3	-4.8	67.4*	9.2	3.2	6.2
Cc1ccc(C(=O)Nc2cccc(NC(=O)c3ccc(C)c([N+](=O)[O-])c3)n2)cc1[N+](=O)[O-]	-65.0	-6.9	-0.9	33.4	11.2	5.4	nt
N#Cc1c(NC(=O)CSc2ncc(-c3ccccc3)n2CC2CCCO2)sc2c1CCCC2 (configuration not stated)	27.9	5.5	-2.0	76.1*	5.3	-9.1	41.7*	FLuc counter=67.2*
COc1cc(C(=O)N/C(=C/c2ccc(F)cc2)C(=O)NC(C(=O)O)c2ccccc2)cc(OC)c1OC (configuration not stated)	4.1	-8.1	9.8	6.3	13.2	-0.9	nt
CC1(C)CC(=O)C=C(c2n[nH]nc2C2=CCCCC2)C1	9.2	-3.6	8.6	nt	-4.3	18.0	nt
CSc1nc(-c2ccc(C)cc2)nc(N)c1C#N	26.4	4.3	-8.1	7.5	12.1	-27.8	nt
COc1cccc(C2NC(=S)NC(C)=C2C(=O)c2ccccc2)c1OC (configuration not stated)	13.9	-10.9	0.7	51.0*	6.7	23.1	49.1*	FLuc counter=78.0*
Cc1cccc(C(=O)Nc2nc(C)c(C(=O)Nc3ccc4c(c3)CCC4)s2)c1	-42.0	-5.9	-6.0	58.1*	-61.4	23.9	43.4*	FLuc counter=52.7*
Cc1ccc(-c2cc(C(F)F)nc3sc4c(=O)[nH]cnc4c23)cc1	12.0	-2.3	-0.4	70.9*	8.3	19.8	-1.8
CC1(c2ccc(Cl)cc2Cl)NC(=O)N(CC(=O)NCCC2=CCCCC2)C1=O (configuration not stated)	6.0	-2.1	-3.4	nt	0.2	-12.3	nt
COc1ccccc1NCC(O)COc1ccc(C(C)(C)C)cc1 (configuration not stated)	-0.8	-5.8	-18.9	2.3	-16.2	-16.7	nt
Cc1ccccc1-c1nc2cc(Cl)ccc2c(=O)o1	25.3	-10.5	-3.1	52.0*	4.6	0.4	49.9*	FLuc counter=76.0*
Cc1ccccc1NC(=O)Cc1nnc(NC(=O)Nc2ccccc2F)s1	8.0	8.7	1.6	77.4*	14.0	-4.5	9.6
Cc1cc(NC(=O)c2ccccc2F)n(-c2nc3ccccc3[nH]2)n1	-25.6	-3.5	3.2	30.6	-79.6	-7.2	nt
COc1ccc(NC(=O)c2ccco2)cc1NC(=O)COc1ccccc1	1.4	2.1	2.9	19.6	-58.7	-5.6	nt
SMILES	Peg3 prom inh	KKLEB cytotox	ABHD5 PLIN5 PPI	Mdm2 MdmX PPI	HIF-2a block	CF NFkB block	Mdm2-MdmX conf	others
CN(C)C(CNC(=O)c1cc2ccccc2o1)c1ccco1 (configuration not stated)	-23.4	-24.6	-3.8	3.0	-3.3	-10.5	nt
CC(=O)Nc1ccc(NC(=S)NC(=O)c2oc3ccccc3c2C)cc1	23.3	-45.1	1.8	62.4*	-42.6	48.4	-0.8
C=CC[C@H](CC(=O)N(CCO)Cc1ccccc1)C(=O)N[C@H](COC(=O)[C@@H](CC=C)Cc1ccc(F)cc1)Cc1c[nH]c2ccccc12	61.5*	9.8	12.7	85.9*	-11.1	14.2	37.8	FLuc counter=71.2*
CCNC(=O)c1ccccc1SCC(=O)Nc1ccc(F)cc1	7.3	3.3	3.9	20.1	3.0	-10.8	nt
C=CCNC(=O)C1CC(=O)N(c2ccc(OCC(=O)Nc3cccc(OC)c3)cc2)C1 (configuration not stated)	-63.0	-7.5	2.2	3.1	-72.3	10.1	nt
Cc1nc2scc(-c3ccccc3)c2c(=O)n1N=C1C=CC(=O)C=C1	nt	nt	nt	69.6*	nt	nt	41.8*	FLuc counter=13.4
COc1ccccc1CCC(=O)N(C)C1CCCN(Cc2ccccc2F)C1 (configuration not stated)	16.8	0.0	9.0	-5.1	12.2	20.0	nt
O=C(Nc1nnc(-c2cccs2)o1)c1cccc(Oc2ccccc2)c1	19.9	-4.5	4.2	54.9*	-7.2	-3.9	30.6
COc1ccc(-c2ccc(OC)c([C@H]3[C@H]4C=CC[C@@H](C)[C@@H]4C(=O)N3Cc3ccccc3)c2)cc1OC	5.9	-16.9	-2.3	57.5*	18.2	35.4	-9.8
O=C(/C(N=Nc1cccc([N+](=O)[O-])c1)=C(/O)c1ccc(Br)cc1)C(F)(F)F	-28.7	-57.7*	-5.0	96.1*	-161.2	51.1*	87.9*	FLuc counter=24.9
O=C(NC(NC(=S)Nc1c(Cl)cccc1Cl)C(Cl)(Cl)Cl)c1cccc([N+](=O)[O-])c1 (configuration not stated)	51.6*	-12.2	-4.4	58.1*	10.6	18.7	49.8*	FLuc counter=76.2*
COc1ccc(C2CC(c3cccc(Br)c3)=NN2c2ccc(S(N)(=O)=O)cc2)cc1 (configuration not stated)	13.0	21.7	-12.1	57.0*	-17.6	-21.4	-20.6
O=C(CCN1C(=O)/C(=C/c2ccccc2F)SC1=S)NCCCn1ccnc1	-35.4	11.3	-8.6	-0.3	0.4	-7.0	nt
C[C@@H]1CC=C[C@@H]2[C@H]1C(=O)N(Cc1ccccc1)[C@H]2c1cccc(Br)c1	20.5	-14.2	2.0	65.3*	31.4	10.9	10.8
